# The list is not random: actives were taken first. Their share in the collection is about 3.3%.
# AmpC inh detg – inhibitors of E. coli AmpC beta-lactamase with detergent; hit rate 0.041% among 370,000; Potency, µM (highest dose often 114 µM), without a hit: at the top dose activity change, negative = inhibition, most hits filed as inhibitors; AmpC hydrolysis of nitrocefin, absorbance 480 nm, 0.01% Triton; P00811; AID 485294;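 also: 0% = no-compound wells and -100% = no-enzyme wells; nearly all actives have a fitted effect of over 25% in size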
# Target sequence (P00811 whole entry, looked up): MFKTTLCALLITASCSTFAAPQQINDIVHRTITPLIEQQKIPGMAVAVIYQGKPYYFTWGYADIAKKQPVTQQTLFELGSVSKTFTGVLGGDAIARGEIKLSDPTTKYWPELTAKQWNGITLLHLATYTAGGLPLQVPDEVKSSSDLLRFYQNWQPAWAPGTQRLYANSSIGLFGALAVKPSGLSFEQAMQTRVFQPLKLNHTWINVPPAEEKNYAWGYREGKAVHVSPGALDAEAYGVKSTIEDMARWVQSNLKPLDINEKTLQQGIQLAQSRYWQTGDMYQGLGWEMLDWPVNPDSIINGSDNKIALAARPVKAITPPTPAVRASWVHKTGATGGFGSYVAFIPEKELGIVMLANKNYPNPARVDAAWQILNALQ
#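 20 mM phosphate pH 7.0 + 0.01% (detergent screen) or 0.0001% Triton X-100; 5.3 nM AmpC reagent; cpd preinc 15 min RT; nitrocefin (800 uM stock) to start; A480 q20 s × 4 min; Activity was normalised to no-enzyme and no-compound control wells.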
# Sm TGR inh – S. mansoni TGR enzyme inhibition. Q962Y6. Potency, µM (top dose mostly 114 µM), for inactives: at the highest dose activity change, negative = inhibition, actives largely listed as inhibitors. purified TGR, DTNB reduction, TNB absorbance 405 nm. AID 485364. hit rate 3% among 360,000; also: nearly all actives have a fitted effect of over 60% in size
#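 First, TGR (20 nM dispensed) and NADPH were mixed with compound. Second, a 15 min room-temperature incubation followed. Third, further NADPH and then DTNB were added to start the reaction. Finally, TNB absorbance was monitored kinetically.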
# AmpC no deterg – AmpC beta-lactamase inhibition without detergent; P00811; AmpC nitrocefin hydrolysis, absorbance 480 nm, 0.0001% Triton; Potency, µM (highest dose often 57.1 µM), for the others: top-dose activity change, negative = inhibition, most hits filed as inhibitors; hit rate 0.52% among 330,000; AID 485341;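 also: plate controls were no compound for no effect and no enzyme for full effect; nearly all actives have a fitted effect of over 20% in size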
#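 20 mM phosphate pH 7.0 + 0.01% (detergent screen) or 0.0001% Triton X-100; 5.3 nM AmpC reagent; cpd preinc 15 min RT; nitrocefin (800 uM stock) to start; A480 q20 s × 4 min; Activity was normalised to no-enzyme and no-compound control wells.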
# Active calls of the source: *; ? = inconclusive; / = no result given; [ ] = another dose, or the depositor's remark. Calls follow the shape of the dose curve; as a rule, active = well fitted curve in the direction sought with a large enough effect; inconclusive = small, poorly fitted or top-dose-only effect, or another doubt; inactive = no such curve, though single readings can be large; an effect the other way counts as inactive or inconclusive. Unless noted, % is scaled to controls: 0 for no effect and ±100 for the full control effect; potency is read from the fitted curve at half-maximal effect.
SMILES,AmpC inh detg,Sm TGR inh,AmpC no deterg
Cn1cnc([N+](=O)[O-])c1Nc1ccc(O)cc1,4.2%,25.1µM*,-11.6%
CC(C)=CCc1c(O)c(CC=C(C)C)c2c(c1O)C(=O)CC(c1ccc(O)cc1)O2 (configuration not stated),14.4%,19.8%,14.1µM*
COc1ccc(C)cc1NC(=O)c1ccc2c(c1)N(Cc1cccc(Cl)c1)C(=O)c1ccccc1S2=O (configuration not stated),3.9%,-12.2%,/
CS(=O)(=O)c1ccc(Cl)c(NC(=O)CSc2nncn2-c2ccccc2)c1,-0.8%,5.7%,0.4%
N#C/C(=C\c1ccc([N+](=O)[O-])o1)C(=O)Nc1ccc(F)cc1,1.2%,/,-46.7%
O=C(/C=C/c1ccc(-c2ccc(F)cc2)o1)N1CCCC1,1.7%,35.5µM*,78.7%
Nc1nc(SCC(=O)N2CCN(c3ccc(F)cc3)CC2)n[nH]1,3.2%,-1.1%,-11.7%
Cc1cc(NC(=O)NCc2ccc3c(c2)CCN3C(=O)c2ccccc2)ccc1Br,0.5%,-13.9%,/
Cc1ccc(N2C(=O)[C@@H]3C(c4ccc(F)cc4)=NO[C@@H]3C2=O)cc1,-3.0%,-8.4%,-20.5%
O=C(CSc1nc2ccc(Cl)cc2[nH]1)NCc1ccco1,-7.9%,14.1µM*,-19.8%
Cc1cc(C(=O)CCl)c(C)n1CCc1ccc(F)cc1,-3.3%,2.51µM*,-13.1%
COc1ccc(CCNC(=O)C2CC(c3cccc([N+](=O)[O-])c3)=NO2)cc1 (configuration not stated),-1.9%,-4.1%,-1.0%
O=C(NCCC1=CCCCC1)c1ccc2c(=O)n3nc(Nc4ccccc4)sc3nc2c1,1.6%,-8.6%,/
CCCN(Cc1cccs1)C(=O)Nc1cc(Cl)ccc1C,11.1%,3.7%,/
O=C(CSc1nc2ccccc2n1CCc1ccccc1)N1CCOCC1,-18.0%,0.7%,81.2%
O=[N+]([O-])c1cc(F)c(N2CCCC2)cc1N1CCNCC1,3.9%,-24.7%,-16.9%
CCOC(=O)C(CC)n1nnc2sc(-c3ccccc3)cc2c1=O (configuration not stated),9.6%,0.6%,/
CCOc1ccccc1-n1nnc(-c2nc(-c3ccccc3C)no2)c1C,2.1%,16.0%,/
CCn1nc(C)cc1C(=O)Sc1cccc(Cl)c1,-5.0%,6.31µM*,2.2%
N#CC(C#N)=C1C=CC=CN1/C(=C\c1ccco1)C(=O)c1ccccc1,-2.8%,2.82µM*,-29.5%
C=CCn1c(SCC(=O)NCC2CCCO2)nc2scc(-c3ccco3)c2c1=O (configuration not stated),?,7.94µM*,24.5%
COc1ccc(CNC(=O)c2nc(Cn3nc(C)c(Br)c3C)no2)cc1OC,-3.4%,5.8%,/
COc1ccc(Cl)cc1NC(=O)CN(c1cccc(C)c1C)S(C)(=O)=O,7.8%,4.7%,/
COc1cccc(CCNC(=O)CC2C(=O)NCCN2CC(C)(C)C)c1 (configuration not stated),-1.4%,?,18.7%
CC(C)CN1C(=O)/C(=C/c2cccs2)NC1=S,-7.4%,-10.2%,-25.4%
SMILES,AmpC inh detg,Sm TGR inh,AmpC no deterg
Cn1c(SCC(=O)NCC2CCCO2)nc2scc(-c3ccccc3)c2c1=O (configuration not stated),2.6%,-2.5%,46.1%
COc1cccc(NC(=O)C2CCC(CNS(=O)(=O)c3ccc4c(c3)CCCC(=O)N4)CC2)c1 (configuration not stated),2.7%,-1.3%,/
O=[N+]([O-])c1nn(-c2ccc3c(c2)OCCO3)n(O)c1=NC1CCCC1,3.0%,8.8%,-12.3%
Cc1ccccc1Oc1nc2c(c(=O)n(C)c(=O)n2C)n1Cc1ccc(Br)cc1,-2.6%,-2.7%,/
COc1ccccc1NC(=O)CN1CCC(n2nnc3cc(F)ccc32)CC1,?,-3.0%,28.6%
Cc1ccc(OCCC(=O)OCC(=O)c2ccc3c(c2)NC(=O)CO3)cc1,?,-4.2%,-10.5%
COc1cccc(CCNC(=O)C2CCC(=O)N(Cc3cccc(OC)c3)C2)c1 (configuration not stated),-7.9%,3.7%,26.3%
COC(=O)c1ccc(CC(=O)c2ccc(O)cc2O)o1,-1.5%,?,-48.7%
CCOC(=O)C1CCCN(S(=O)(=O)c2ccc(S(=O)(=O)N3CCCC3)cc2)C1 (configuration not stated),-15.9%,-0.4%,-9.7%
OCCC1CN(C/C=C/c2ccco2)CCN1Cc1ccccc1 (configuration not stated),-3.6%,20µM*,-15.6%
O=C1C2C3C=CC(C3=C3CCCCC3)C2C(=O)N1Cc1ccccc1 (configuration not stated),-7.4%,17.8µM*,-21.9%
Cc1ccc2nc(Nc3ccc(Br)cc3)nc(-c3ccccc3)c2c1,12.3%,-2.8%,/
COc1cccc(NC(=O)CSc2nnc3[nH]c(=O)cc(-c4ccccc4)n23)c1,0.9%,-0.7%,/
Cc1c(C#N)c(N)nc(Cl)c1C#N,1.4%,35.5µM*,3.1%
CCOC(=O)C1=C(Cc2ccc(F)cc2)C(=O)c2ccccc2C1=O,-12.1%,?,-39.1%
Oc1ccc(N=Cc2ccc(OCc3ccccc3)cc2)cc1,2.5%,3.98µM*,-26.0%
COC(=O)C(CCCCNC(=O)OCc1ccccc1)NC(=O)CN (configuration not stated),-4.4%,79.4µM*,-4.2%
Cc1cccc(N2CCN(C(=O)CN3C(=O)COc4ccc(S(=O)(=O)N5CCCCCC5)cc43)CC2)c1C,-1.7%,-4.0%,/
CCN1C(=O)C2(C(C#N)=C(N)Oc3n[nH]c(-c4ccccc4)c32)c2ccccc21 (configuration not stated),-5.0%,-10.1%,-9.3%
Nc1ccc(O)c2c1C(=O)c1ccccc1C2=O,-0.3%,-6.5%,-11.5%
COc1ccc(CCn2c(C)cc(C(=O)CCl)c2C)cc1OC,-18.3%,11.2µM*,-13.1%[11.4 µM]
Cc1ccc(-n2c(Cc3cccn3C)nnc2SCC(=O)NCc2ccco2)cc1,2.5%,39.8µM*,65.0%
O=C1CC(N2CCC(c3nc4ccccc4[nH]3)CC2)C(=O)N1Cc1ccccc1 (configuration not stated),0.9%,?,/
CCOc1ccccc1C(=O)Oc1c(S(=O)(=O)c2ccc(C)cc2)c(C)nn1-c1ccccc1,12.7%,-0.9%,/
COc1ccc(N/C=C(\C=C\C#N)S(=O)(=O)c2ccccc2)cc1,1.9%,6.31µM*,-25.4%
SMILES,AmpC inh detg,Sm TGR inh,AmpC no deterg
Cc1ccc(C(=O)N/C(=C/c2ccco2)C(=O)NCC2CCCO2)cc1 (configuration not stated),-6.5%,-19.1%,-18.2%
O=C(Nc1ccc(Cl)cc1)Nc1ccccc1Sc1ncc([N+](=O)[O-])s1,3.6%,4.47µM*,-50.3%
COc1cccc(CNC(=O)CCc2c(C)c3cc4c(C)coc4cc3oc2=O)c1,17.9%,1.2%,/
N#Cc1c([N+](=O)[O-])cc([N+](=O)[O-])cc1S(=O)(=O)Cc1ccccc1,?,0.355µM*,-41.9%
CCOC(=O)CNc1nnc(SCC(=O)OCC)[nH]c1=O,-7.7%,56.2µM*,-12.7%
O=C(/C=C/c1ccco1)N(Cc1cccc(F)c1)C1CCS(=O)(=O)C1 (configuration not stated),-3.0%,10µM*,1.6%
COc1ccccc1C(=O)N(Cc1ccco1)Cc1ccccc1F,3.0%,-0.7%,/
COc1cccc2c(C)cc3nnc(SCC(=O)Nc4ccc(C)cc4)n3c12,-0.6%,-1.9%,/
COc1cccc2c1cc1c(=O)n(CC(=O)N3CCN(c4cccc(C(F)(F)F)c4)CC3)nc(C)n12,22.8%,0.4%,/
COc1ccc(S(=O)(=O)NCCc2cn3nc(C)c(C)nc3n2)cc1C,2.7%,44.7µM*,-10.1%
O=C1C=C(NCc2ccccc2)CCC1,-14.6%,-3.2%,-5.7%
COc1ccc(S(=O)(=O)c2c(Nc3cccc(C)c3C)sc(C(=O)c3ccccc3)c2N)cc1,20.2%,-18.0%,/
Cc1ccccc1CN1C(=O)c2ccccc2S(=O)(=O)c2ccc(C(=O)OCC3CCCO3)cc21 (configuration not stated),1.9%,-3.4%,/
Cc1cc(C)cc(N2C(=O)CC(Cn3nc(C)cc3C)C2=O)c1 (configuration not stated),8.9%,0.3%,9.3%

# Compound activity (PubChem BioAssay)
